Experimental data reported in PubChem BioAssay (EPA / NIEHS).
Several values for one entry are separate records, joined by “and”; a condition that tells them apart may be missing. Identical values can stand only once. Inconclusive results are not listed. The source holds several records for some structures; these can differ, active in one and inactive in another. Activity calls are given as the source filed them. How the source made its calls, unless noted: active means hit-call score of the fitted dose curve at least 0.9, where 1 is the maximum; inactive means score below 0.9.

Columns and labels:
[1] = molecular target: Retinoic acid receptor RXR-alpha (Homo sapiens) (UniProt P19793); assay: ATG_RXRa_TRANS: Attagene TRANS-FACTORIAL HepG2 Assay for human Retinoid X Receptor alpha (RXRa) (AID 2283012; active means hit-call score of the fitted dose curve at least 0.9, where 1 is the maximum)
Sequence of Retinoic acid receptor RXR-alpha (Homo sapiens) (P19793 whole entry, looked up, the tested form may be a part): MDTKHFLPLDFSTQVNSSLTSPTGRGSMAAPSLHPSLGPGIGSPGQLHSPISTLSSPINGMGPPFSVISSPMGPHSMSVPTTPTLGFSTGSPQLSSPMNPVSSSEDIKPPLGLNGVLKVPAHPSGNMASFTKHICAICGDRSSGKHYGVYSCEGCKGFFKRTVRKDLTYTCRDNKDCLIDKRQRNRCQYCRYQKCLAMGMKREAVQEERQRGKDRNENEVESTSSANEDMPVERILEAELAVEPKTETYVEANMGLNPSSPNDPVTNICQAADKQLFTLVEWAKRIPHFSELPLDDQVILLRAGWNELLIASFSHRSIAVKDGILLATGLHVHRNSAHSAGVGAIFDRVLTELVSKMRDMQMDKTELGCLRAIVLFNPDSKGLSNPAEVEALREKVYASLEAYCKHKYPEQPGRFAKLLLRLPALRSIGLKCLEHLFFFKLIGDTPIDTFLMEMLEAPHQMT
Summary of the method: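 Measures exogenous chimeric NR-GAL4 activity in transfected HepG2 liver cells after 24 h of dosing. Induced reporter mRNA was detected by RT-PCR with capillary electrophoresis, and gain of signal was analysed against DMSO.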

[2] = molecular target: human Retinoid X Receptor beta (RXRb), RXRB (gene 6257) (UniProt P28702); assay: ATG_RXRb_TRANS: Attagene TRANS-FACTORIAL HepG2 Assay for human Retinoid X Receptor beta (RXRb) (AID 2283013; active means hit-call score of the fitted dose curve at least 0.9, where 1 is the maximum)
Sequence of human Retinoid X Receptor beta (RXRb), RXRB (gene 6257) (P28702 whole entry, looked up, the tested form may be a part): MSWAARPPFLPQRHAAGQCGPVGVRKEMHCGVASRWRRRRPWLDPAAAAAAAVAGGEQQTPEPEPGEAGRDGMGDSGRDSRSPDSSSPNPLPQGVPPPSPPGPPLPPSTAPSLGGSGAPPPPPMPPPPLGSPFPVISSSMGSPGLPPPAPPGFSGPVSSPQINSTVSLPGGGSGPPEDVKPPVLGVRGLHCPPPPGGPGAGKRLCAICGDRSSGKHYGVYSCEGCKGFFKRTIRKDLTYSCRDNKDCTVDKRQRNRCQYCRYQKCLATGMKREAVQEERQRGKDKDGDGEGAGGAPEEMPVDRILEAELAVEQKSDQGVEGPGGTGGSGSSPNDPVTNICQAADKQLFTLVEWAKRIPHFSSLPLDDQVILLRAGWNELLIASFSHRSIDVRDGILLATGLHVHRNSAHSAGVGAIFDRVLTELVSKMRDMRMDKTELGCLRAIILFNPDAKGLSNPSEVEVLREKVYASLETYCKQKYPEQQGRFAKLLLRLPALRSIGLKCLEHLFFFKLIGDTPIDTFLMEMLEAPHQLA
Summary of the method: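 Chimeric receptor-Gal4 activity was assessed in transiently transfected human HepG2 cells after 24 h exposure. Transcripts from GAL4-UAS reporters were quantified by fluorescent RT-PCR and capillary electrophoresis, with DMSO as negative control and baseline.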

[3] = molecular target: human Thyroid Receptor alpha (THRa1), THRA (gene 7067) (UniProt P10827); assay: ATG_THRa1_TRANS: Attagene TRANS-FACTORIAL HepG2 Assay for human Thyroid Receptor alpha (THRa1) (AID 2283014; active means hit-call score of the fitted dose curve at least 0.9, where 1 is the maximum)
Sequence of human Thyroid Receptor alpha (THRa1), THRA (gene 7067) (P10827 whole entry, looked up, the tested form may be a part): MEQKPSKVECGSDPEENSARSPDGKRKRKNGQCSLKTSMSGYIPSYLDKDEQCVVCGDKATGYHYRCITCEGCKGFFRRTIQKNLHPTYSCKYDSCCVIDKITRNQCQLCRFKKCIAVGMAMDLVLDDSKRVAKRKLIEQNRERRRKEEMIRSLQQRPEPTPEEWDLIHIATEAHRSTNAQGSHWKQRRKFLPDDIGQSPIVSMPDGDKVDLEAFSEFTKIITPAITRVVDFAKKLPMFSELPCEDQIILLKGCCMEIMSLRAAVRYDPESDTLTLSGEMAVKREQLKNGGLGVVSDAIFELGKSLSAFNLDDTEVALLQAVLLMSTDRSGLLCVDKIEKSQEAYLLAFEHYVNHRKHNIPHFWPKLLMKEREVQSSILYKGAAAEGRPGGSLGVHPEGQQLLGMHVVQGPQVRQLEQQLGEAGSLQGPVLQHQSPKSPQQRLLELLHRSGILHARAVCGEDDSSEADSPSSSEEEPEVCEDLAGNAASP
Summary of the method: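 Transient HepG2 transfection, NR-Gal4 chimera driving GAL4-UAS reporters; 24 h compound exposure; total RNA, oligo(dT) RT, PCR, fluorescent primer extension, capillary electrophoresis. Upward direction vs DMSO control.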

[4] = read-out: Interleukin-1 alpha (IL1a), IL1A (gene 3552); assay: BSK_BE3C_IL1a: BioMAP Diversity Plus: BE3C Assay for Interleukin-1 alpha (IL1a) Biomarker Activity (AID 2283016); details: primary human bronchial epithelial cells; actives raise or lower the signal
Summary of the method: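 Signal from IL-1a ELISA, taken 24 h after chemical dosing of human bronchial epithelial cells, is compared with DMSO as baseline using bidirectional curve fitting.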

[5] = read-out: Monocyte Chemoattractant Protein-1 (MCP1), CCL2 (gene 6347); assay: BSK_3C_MCP1: BioMAP Diversity Plus: 3C Assay for Monocyte Chemoattractant Protein-1 (MCP1) Biomarker Activity (AID 2283017); details: primary human endothelial cells (HUVEC); actives raise or lower the signal
Summary of the method: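 HUVEC, 3C system; 24 h chemical exposure; MCP-1 by ELISA; bidirectional curve fit vs DMSO baseline.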

[6] = read-out: Monocyte Chemoattractant Protein-1 (MCP1), CCL2 (gene 6347); assay: BSK_4H_MCP1: BioMAP Diversity Plus: 4H Assay for Monocyte Chemoattractant Protein-1 (MCP1) Biomarker Activity (AID 2283018); details: primary human endothelial cells (HUVEC); actives raise or lower the signal
Summary of the method: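 Endothelial cells from umbilical vein were treated with test chemical, then after 24 h MCP-1 levels were quantified by ELISA; endpoint values came from bidirectional fitting with DMSO as baseline of activity.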

[7] = read-out: Human Leukocyte Antigen - DR isotype (HLADR), HLA-DRA (gene 3122); assay: BSK_3C_HLADR: BioMAP Diversity Plus: 3C Assay for Human Leukocyte Antigen - DR isotype (HLADR) Biomarker Activity (AID 2283019); details: primary human endothelial cells (HUVEC); actives raise or lower the signal
Summary of the method: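 HUVEC, 3C stimulation, 24 h post-dose; HLA-DR by ELISA; bidirectional curve fit vs DMSO baseline; gain or loss of signal scored.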

[8] = read-out: Monokine induced gamma interferon (MIG), CXCL9 (gene 4283); assay: BSK_3C_MIG: BioMAP Diversity Plus: 3C Assay for Monokine induced gamma interferon (MIG) Biomarker Activity (AID 2283021); details: primary human endothelial cells (HUVEC); actives raise or lower the signal;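 on AC50: MIG protein level measured by immunoassay in the treated endothelial cultures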
Summary of the method: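 Endothelial primary cells (human umbilical vein) are dosed with test chemical in the 3C system. MIG levels are measured by ELISA at 24 h and fitted in both directions relative to DMSO.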

[9] = molecular target: human Vitamin D Receptor (VDR), VDR (gene 7421) (UniProt P11473); assay: ATG_VDR_TRANS: Attagene TRANS-FACTORIAL HepG2 Assay for human Vitamin D Receptor (VDR) (AID 2283022; active means hit-call score of the fitted dose curve at least 0.9, where 1 is the maximum)
Sequence of human Vitamin D Receptor (VDR), VDR (gene 7421) (P11473 whole entry, looked up, the tested form may be a part): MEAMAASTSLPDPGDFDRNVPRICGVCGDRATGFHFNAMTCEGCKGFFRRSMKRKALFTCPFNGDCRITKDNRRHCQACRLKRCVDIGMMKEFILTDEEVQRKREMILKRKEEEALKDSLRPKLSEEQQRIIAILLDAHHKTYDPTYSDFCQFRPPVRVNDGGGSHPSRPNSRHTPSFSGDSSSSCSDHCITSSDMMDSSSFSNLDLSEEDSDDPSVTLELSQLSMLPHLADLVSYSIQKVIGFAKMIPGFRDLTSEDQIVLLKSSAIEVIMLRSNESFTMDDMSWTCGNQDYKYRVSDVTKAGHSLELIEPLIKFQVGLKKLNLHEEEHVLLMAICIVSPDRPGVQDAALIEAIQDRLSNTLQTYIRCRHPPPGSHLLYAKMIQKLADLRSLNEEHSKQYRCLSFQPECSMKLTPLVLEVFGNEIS
Summary of the method: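 RT-PCR/capillary electrophoresis read-out of reporter mRNA induction in transiently transfected HepG2; 24 h dosing; chimeric NR-Gal4 (TRANS format); gain-of-signal fit against DMSO baseline.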

[10] = BSK_3C_SRB: Viability Assessment in the BioMAP Diversity Plus: 3C Assay (AID 2283023); details: primary human endothelial cells (HUVEC);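 further: fitted both ways against DMSO so a hit may be signal rise or drop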
Summary of the method: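 HUVEC, 24 h post-dose; 10% TCA fix, 0.1% SRB stain, A560 nm. Bidirectional curve fit vs DMSO negative control.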

[11] = read-out: Matrix Metallopeptidase 1 (MMP1), MMP1 (gene 4312); assay: BSK_BE3C_MMP1: BioMAP Diversity Plus: BE3C Assay for Matrix Metallopeptidase 1 (MMP1) Biomarker Activity (AID 2283024); details: primary human bronchial epithelial cells; actives raise or lower the signal
Summary of the method: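 MMP1 signal, measured by ELISA after a 24 h chemical exposure of human primary bronchial epithelial cells, is analysed with bidirectional fitting using DMSO as negative control.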

[12] = BSK_3C_Vis: BioMAP Diversity Plus: 3C Assay for Morphology Visualization (AID 2283025); details: primary human endothelial cells (HUVEC);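 further: fitted both ways so gain or loss versus DMSO counts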
Summary of the method: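 Morphology read by light microscopy serves as a background control for the multiplexed 3C assay in human umbilical vein endothelial cells, taken 24 h after dosing, with DMSO as the negative control and bidirectional curve fitting.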

[13] = read-out: Pselectin, SELP (gene 6403); assay: BSK_4H_Pselectin: BioMAP Diversity Plus: 4H Assay for Pselectin Biomarker Activity (AID 2283026); details: primary human endothelial cells (HUVEC); actives raise or lower the signal
Summary of the method: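 Endothelial primary cells (human umbilical vein) are dosed, incubated 24 h, and assayed for surface P-selectin by ELISA; responses in either direction are fitted relative to the DMSO negative control.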

[14] = BSK_4H_SRB: Viability Assessment in the BioMAP Diversity Plus: 4H Assay (AID 2283027); details: primary human endothelial cells (HUVEC);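 further: cells exposed to compound for 24 h before staining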;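 on AC50: curves fitted both ways versus DMSO so AC50 may be loss or gain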
Summary of the method: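 HUVEC, 24 h post-dose; 10% TCA fix, 0.1% SRB stain, A560 nm. Total protein = overt cytotoxicity, parallel to biomarker read. Bidirectional fit vs DMSO baseline.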

[15] = BSK_BE3C_SRB: Viability Assessment in the BioMAP Diversity Plus: BE3C Assay (AID 2283028); details: primary human bronchial epithelial cells;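 on AC50: fitted both ways so AC50 may mark signal gain or loss versus DMSO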
Summary of the method: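 Primary human bronchial epithelium; chemical dosing, 24 h; 10% TCA fix, 0.1% SRB stain, A560; bidirectional fit vs DMSO baseline.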

[16] = read-out: Thrombomodulin, THBD (gene 7056); assay: BSK_3C_Thrombomodulin: BioMAP Diversity Plus: 3C Assay for Thrombomodulin Biomarker Activity (AID 2283029); details: primary human endothelial cells (HUVEC); actives raise or lower the signal
Summary of the method: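 Endothelial cells from umbilical vein are dosed with test chemical and incubated 24 h. Thrombomodulin is then quantified by ELISA, with DMSO serving as negative control and activity baseline.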

[17] = read-out: Urokinase-type plasminogen activator receptor (uPAR), PLAUR (gene 5329); assay: BSK_4H_uPAR: BioMAP Diversity Plus: 4H Assay for Urokinase-type plasminogen activator receptor (uPAR) Biomarker Activity (AID 2283030); details: primary human endothelial cells (HUVEC); actives raise or lower the signal
Summary of the method: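 HUVEC, 24 h post-dose; uPAR by ELISA; bidirectional fit vs DMSO baseline.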

[18] = molecular target: human RAR-related Orphan Receptor gamma (RORg), RORC (gene 6097) (UniProt P51449); assay: ATG_RORg_TRANS: Attagene TRANS-FACTORIAL HepG2 Assay for human RAR-related Orphan Receptor gamma (RORg) (AID 2283011; active means hit-call score of the fitted dose curve at least 0.9, where 1 is the maximum)
Sequence of human RAR-related Orphan Receptor gamma (RORg), RORC (gene 6097) (P51449 whole entry, looked up, the tested form may be a part): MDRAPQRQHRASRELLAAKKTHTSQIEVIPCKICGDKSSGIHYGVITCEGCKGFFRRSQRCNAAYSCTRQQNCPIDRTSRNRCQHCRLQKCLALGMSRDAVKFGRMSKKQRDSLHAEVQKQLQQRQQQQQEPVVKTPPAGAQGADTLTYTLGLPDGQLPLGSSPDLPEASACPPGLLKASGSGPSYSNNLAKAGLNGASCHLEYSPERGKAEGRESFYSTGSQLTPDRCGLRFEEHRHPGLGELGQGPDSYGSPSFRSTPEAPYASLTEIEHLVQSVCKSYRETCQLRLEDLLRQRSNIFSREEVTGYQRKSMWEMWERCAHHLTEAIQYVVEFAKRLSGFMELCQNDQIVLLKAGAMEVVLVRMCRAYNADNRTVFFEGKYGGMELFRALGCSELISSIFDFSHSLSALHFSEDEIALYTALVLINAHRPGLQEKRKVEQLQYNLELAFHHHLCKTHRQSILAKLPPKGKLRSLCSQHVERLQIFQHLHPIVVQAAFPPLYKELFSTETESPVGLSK
Summary of the method: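 Transient MRTU transfection of HepG2 (TRANS format, exogenous NR-Gal4 chimera). 24 h dosing. Total RNA → oligo(dT) RT → PCR → 6-FAM labelling → HpaI cut → CE. Gain vs DMSO.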

[19] = read-out: E-selectin (Homo sapiens) (UniProt P16581); assay: BSK_3C_Eselectin: BioMAP Diversity Plus: 3C Assay for Eselectin Biomarker Activity (AID 2283015); details: primary human endothelial cells (HUVEC); actives raise or lower the signal
Summary of the method: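 HUVEC, 3C stimulation; compound exposure 24 h; E-selectin by ELISA; gain- or loss-of-signal fitted bidirectionally vs DMSO baseline.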

[20] = read-out: Interleukin-8 (IL8), CXCL8 (gene 3576); assay: BSK_3C_IL8: BioMAP Diversity Plus: 3C Assay for Interleukin-8 (IL8) Biomarker Activity (AID 2283020); details: primary human endothelial cells (HUVEC); actives raise or lower the signal
Summary of the method: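 Endothelial primary cells of human umbilical vein origin are dosed with chemical; after 24 h the IL-8 biomarker is measured by ELISA, and concentration–response is fitted in both directions versus DMSO.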

Measured: AC50

Sequence of E-selectin (Homo sapiens) (P16581 whole entry, looked up): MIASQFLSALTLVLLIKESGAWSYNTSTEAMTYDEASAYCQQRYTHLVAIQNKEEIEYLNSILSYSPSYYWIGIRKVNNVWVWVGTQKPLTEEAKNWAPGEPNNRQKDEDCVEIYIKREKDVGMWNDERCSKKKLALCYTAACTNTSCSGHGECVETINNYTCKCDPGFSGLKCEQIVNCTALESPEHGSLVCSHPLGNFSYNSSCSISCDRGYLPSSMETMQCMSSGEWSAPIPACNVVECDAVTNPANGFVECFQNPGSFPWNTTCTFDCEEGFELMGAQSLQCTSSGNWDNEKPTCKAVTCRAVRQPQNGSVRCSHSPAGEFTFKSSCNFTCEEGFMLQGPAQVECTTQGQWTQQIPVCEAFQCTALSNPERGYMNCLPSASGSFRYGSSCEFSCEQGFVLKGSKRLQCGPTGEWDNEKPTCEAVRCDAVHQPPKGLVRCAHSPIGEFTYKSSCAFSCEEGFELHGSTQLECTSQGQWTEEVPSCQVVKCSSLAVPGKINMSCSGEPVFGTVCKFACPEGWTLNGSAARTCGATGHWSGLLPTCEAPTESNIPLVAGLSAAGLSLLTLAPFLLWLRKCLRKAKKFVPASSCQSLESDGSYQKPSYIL

CO/C=C(/C(=O)OC)c1ccccc1Oc1cc(Oc2ccccc2C#N)ncn1
inactive: [1] | [2] | [3] | [4] | [6] | [8] | [9] | [11] | [12] | [13] | [14] | [15] | [16] | [17]
active: [3] 12.2 µM | [5] 29 µM [middle of 4 runs] | [6] 21.1 µM | [7] 19.6 µM [middle of 4 runs] | [8] 38.1 µM and 33.2 µM and 32.7 µM | [10] 20 µM [middle of 4 runs] | [12] 39.6 µM and 42 µM | [13] 31.7 µM and 21.1 µM | [14] 26.7 µM and 16.4 µM and 24.2 µM | [17] 30.4 µM and 30.6 µM and 30.8 µM

C#CCOS(=O)OC1CCCCC1Oc1ccc(C(C)(C)C)cc1 (configuration not stated)
inactive: [18] | [1] | [3] | [11] | [16]
active: [19] 1.13 µM | [4] 30.3 µM | [5] 10.9 µM | [6] 10.1 µM | [7] 6.28 µM | [20] 7.04 µM | [8] 20 µM | [10] 12.3 µM | [12] 5.07 µM | [13] 3.97 µM | [14] 11.3 µM | [15] 22.7 µM | [17] 20 µM
